# Source: PubChem BioAssay (NCATS)
# Results filed as inconclusive are left out. Where a call stands in place of a potency, no number is given. Values without a mark were called inactive. Calls of active or inactive are those of the source. Calls come from the whole dose curve; as a rule, active = well fitted cell-killing curve with a large enough effect; inconclusive = small, poorly fitted or top-dose-only effect, or effect the other way; inactive = no such curve, though single readings can be large or run the other way.
# Key:
# [1] = Viability qHTS for spleen associated tyrosine kinase inhibitor (SYKi) naive MV4-11 cells (AID 1963823); conditions: MV4-11 AML viability, CellTiter-Glo luminescence, 72 h; series mostly up to 45 µM; note: nearly all actives have a fitted effect of over 40% in size
# In short: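 Seeding of 500 SYKi-naive MV4-11 cells per well onto pre-dispensed compounds preceded a 72 hr incubation at 37 C. Luminescent CellTiter-Glo signal, read after 10 min at room temperature, reflected viable cells.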
# [2] = Viability qHTS for spleen associated tyrosine kinase inhibitor (SYKi) drug resistant MV4-11 cells (AID 1963824); conditions: SYKi-resistant MV4-11 viability, CellTiter-Glo, 72 h; series mostly up to 45 µM; note: nearly all actives have a fitted effect of over 35% in size
# In short: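 CellTiter-Glo luminescence, read 10 min after reagent addition, reports viability after a 72 hr compound exposure. Cells are an MV4-11 line made resistant to SYK inhibition, seeded at 500 per well onto compound-containing plates.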
# Potency is the fitted concentration of half-maximal effect.
Compound,Potency [1],Potency [2],viability (% of control) [1],"viability, % of control [2]"
CC1=C(C)C(=O)OC(C(C)C2CCC3C4CC=C5CC(OC6OC(COC7OC(CO)C(O)C(O)C7O)C(O)C(O)C6O)CC(O)C5(C)C4CCC23C)C1 (stereo unspecified),inactive,inactive,,
CC1=CC(=O)CC(C)(C)[C@@]1(O)/C=C/C(C)O[C@@H]1O[C@H](CO)[C@@H](O)[C@H](O)[C@H]1O (stereo partly specified),inactive,inactive,,
C[C@@H]1O[C@@H](O[C@H]2[C@H](OC(=O)[C@]34CCC(C)(C)C[C@H]3C3=CCC5[C@@]6(C)CC[C@H](O[C@@H]7O[C@H](CO[C@@H]8OC[C@H](O)[C@H](O)[C@H]8O)[C@@H](O)[C@H](O)[C@H]7O)C(C)(C)C6CC[C@@]5(C)[C@]3(C)C[C@H]4O)OC[C@@H](O)[C@@H]2O)[C@H](O)[C@H](O)[C@H]1O[C@@H]1OC[C@H](O)[C@H](O[C@@H]2OC[C@@H](O)[C@H](O)[C@H]2O)[C@H]1O (stereo partly specified),,,84.1% [at 9.25 µM],84.6% [at 9.25 µM]
O=C1NC2CCCCN2C12CCN(CCCN1c3ccccc3CCc3ccc(Cl)cc31)CC2 (stereo unspecified),10.3 µM (active),4.61 µM (active),,
CCCCCCOC(=O)NC(=N)c1ccc(NCc2nc3cc(C(=O)N(CCC(=O)OCC)c4ccccn4)ccc3n2C)cc1,2.35 µM (active),1.48 µM (active),,
CC1OC(O[C@H]2CC[C@@]3(C)C(CC[C@]4(C)C3CC=C3C5CC(C)(C)CC[C@]5(C(=O)OC5OC(CO)C(OC6OCC(OC7OCC(O)C(O)C7O)C(O)C6O)C(O)C5O)CC[C@]34C)C2(C)C)C(O)C(O)C1OC1OC(CO)C(O)C(OC2OC(CO)C(O)C(O)C2O)C1O (stereo partly specified),,,54.2% [at 9.25 µM],62.2% [at 9.25 µM]
O=C(c1ccc2nccnc2c1)N1CCCCC1,inactive,inactive,,
CC1(CCOC2OC(CO)C(O)C(O)C2O)CCC23OC2(C1)C(O)CC1C(C)(C(=O)O)CCCC13C (stereo unspecified),inactive,inactive,,
COC(=O)C[C@H]1C(C)(C)[C@H](OC(=O)C(C)C)[C@@]2(O)C(=O)[C@]1(C)C1CC[C@]3(C)C(CC(=O)O[C@H]3c3ccoc3)[C@]13O[C@@H]32 (stereo partly specified),inactive,inactive,,
Cc1cc(Nc2nn(-c3ccccc3)c(=O)c3ccccc23)n[nH]1,0.146 µM (active),0.461 µM (active),,
CN(C)c1nc2c(Br)c(Br)c(Br)c(Br)c2[nH]1,11.6 µM (active),8.2 µM (active),,
COc1cc2c(cc1OC)C(C(C(=O)N(CCc1ccc(OC)c(OC)c1OC)CCc1ccc(OC)c(OC)c1OC)c1ccccc1)=NCC2 (stereo unspecified),15 µM (active),21.1 µM (active),,
CC1(C)O[C@@]2(C)CC[C@@H]1C[C@@H]2OC1OC(CO)C(O)C(O)C1O (stereo partly specified),inactive,inactive,,
C[C@@H]1CC[C@]2(C(=O)O)CC[C@]3(C(=O)O)C(=CCC4[C@@]5(C)CC[C@H](O[C@@H]6O[C@@H](C)[C@H](O[C@@H]7O[C@H](CO)[C@@H](O)[C@H](O)[C@H]7O)[C@@H](O)[C@H]6O)C(C)(C)C5CC[C@]43C)C2[C@H]1C (stereo partly specified),inactive,inactive,,
C[C@@H]1O[C@@H](O[C@H]2[C@H](O[C@H]3[C@H](O[C@H]4CC[C@@]5(C=O)C(CC[C@]6(C)C5CC=C5C7CC(C)(C)C[C@@H](O)[C@]7(C)CC[C@]56C)C4(C)C)O[C@H](C(=O)O)[C@@H](O)[C@@H]3O)OC[C@@H](O)[C@@H]2O)[C@H](O)[C@H](O)[C@H]1O (stereo partly specified),,,85.7% [at 9.25 µM],103% [at 9.25 µM]
C=CC(=O)N1CCC[C@@H](n2nc(-c3cccc(C(=O)Nc4ccc(C(C)C)c(C)c4)c3)c3c(N)ncnc32)C1,1.46 µM (active),2.31 µM (active),,
COC(=O)C1=COC(O[C@@H]2O[C@H](CO)[C@@H](O)[C@H](O)[C@H]2O)[C@@H]2[C@@](C)(O)[C@@H](OC(=O)/C=C/c3ccccc3)C[C@]12O (stereo partly specified),inactive,inactive,,
COc1cc(C)c(C(=O)Oc2cc(C)c(C(=O)Oc3cc(C)c(C(=O)NC(C)C(=O)O)c(O)c3)c(O[C@@H]3O[C@H](CO)[C@@H](O)[C@H](O)[C@H]3OC(C)=O)c2)c(OC)c1 (stereo partly specified),inactive,inactive,,
CC(C)OC(=O)OCOP(=O)(COC(C)Cn1cnc2c(N)ncnc21)OCOC(=O)OC(C)C (stereo unspecified),2.31 µM (active),2.06 µM (active),,
COc1ccc(CCc2nc3cc(-c4c(C)noc4C)ccc3n2C[C@H](C)N2CCOCC2)cc1Cl,7.31 µM (active),5.8 µM (active),,
C=C(C)[C@@H]1CC[C@]2(C)CC[C@]3(C)[C@H](CC[C@@H]4[C@@]5(C)CC[C@@H](O)C(C)(C)[C@@H]5CC[C@]43C)[C@@H]12,inactive,inactive,,
COC(=O)[C@@H](O)[C@H]1[C@@]2(C)CC3(O)[C@@H](C(=O)[C@H]2O)[C@]24O[C@]25CC(=O)O[C@@H](c2ccoc2)[C@]5(C)CCC4[C@]13C (stereo partly specified),inactive,inactive,,

Compound,Potency [1],Potency [2],viability (% of control) [1],"viability, % of control [2]"
CC(C)(O[C@@H]1O[C@H](CO)[C@@H](O)[C@H](O)[C@H]1O)C(OC(=O)/C=C\c1ccc(O)cc1)C(=O)OCc1ccc(O[C@@H]2O[C@H](CO)[C@@H](O)[C@H](O)[C@H]2O)cc1 (stereo partly specified),inactive,inactive,,
Cc1nc(N2CCN(C(=O)c3ccco3)CC2)c2c3c(sc2n1)CCCC3,9.2 µM (active),14.6 µM (active),,
CCC(CC)C(=O)OC12C(OC(=O)C(C)C)C(C)C3(O)C(C=C(CO)CC4(O)C(=O)C(C)=CC43)C1C2(C)C (stereo unspecified),0.0282 µM (active),0.01 µM (active),,
COc1cc([C@H]2OC[C@@H]3[C@@H](c4ccc(O[C@@H]5O[C@H](CO)[C@@H](O)[C@H](O)[C@H]5O)c(OC)c4)OC[C@]23O)ccc1O,inactive,inactive,,
Cc1ccc(C(C)C)c(O[C@@H]2O[C@H](CO)[C@@H](O)[C@H](O)[C@H]2O)c1,inactive,inactive,,
CCOC(=O)N1CCN(/[N+]([O-])=N/Oc2ccc([N+](=O)[O-])cc2[N+](=O)[O-])CC1,2.95 µM (active),2.63 µM (active),,
C[C@@H]1CC2OC(=O)C3=C2C(CCC3O)[C@@]12C[C@@H](c1ccoc1)OC2=O (stereo partly specified),inactive,inactive,,
CC1(C)CC[C@]23CO[C@@]4(CCC5[C@@]6(C)CC[C@H](O[C@@H]7OC[C@H](O[C@@H]8O[C@H](CO)[C@@H](O)[C@H](O)[C@H]8O[C@@H]8OC[C@@H](O)[C@H](O)[C@H]8O)[C@H](O)[C@H]7O)[C@@](C)(CO)C6CC[C@@]5(C)[C@]4(C)CC2=O)[C@@H]3C1 (stereo partly specified),3.1 µM (active),4.91 µM (active),,
O=c1[nH]cnc2c([C@@H]3N[C@H](CO)[C@@H](O)[C@H]3O)c[nH]c12,inactive,inactive,,
O=C(Nc1ccc(S(=O)(=O)C(F)(F)F)cc1)C1=CCN(c2ncccc2C(F)(F)F)CC1,5.8 µM (active),3.66 µM (active),,
COC(=O)C1=CO[C@@H](O[C@@H]2O[C@H](CO)[C@@H](O)[C@H](O)[C@H]2O)[C@@H]2[C@@H](C(=O)OC)[C@@H](O)C(O)[C@H]12 (stereo partly specified),inactive,inactive,,
C[C@@H]1O[C@@H](O[C@@H]2[C@@H](O)[C@H](O[C@H]3[C@H](O[C@H]4CC[C@@]5(C)C(CC[C@]6(C)C5CC=C5[C@@H]7CC(C)(C)CC[C@]7(C(=O)O[C@@H]7O[C@H](CO)[C@@H](O)[C@H](O)[C@H]7O[C@@H]7O[C@@H](C)[C@H](O[C@@H]8O[C@@H](C)[C@H](O)[C@@H](O)[C@H]8O)[C@@H](O)[C@H]7O)CC[C@]56C)[C@@]4(C)CO)O[C@H](C(=O)O)[C@@H](O)[C@@H]3O)O[C@H](CO)[C@H]2O)[C@H](O)[C@H](O)[C@H]1O (stereo partly specified),,,94% [at 9.25 µM],108% [at 9.25 µM]
COC1=CC(=O)C[C@@H](C)[C@@]12Oc1c(Cl)c(OC)cc(OC)c1C2=O,inactive,inactive,,
Cc1ccc(NC(=O)c2ccc(CN3CC[C@H](N(C)C)C3)c(C(F)(F)F)c2)cc1Nc1nccc(-c2cncnc2)n1,6.32 µM (active),7.23 µM (active),,
Nc1nc2c(nc(Sc3ccc(Cl)cc3)n2[C@@H]2O[C@@H]3COP(=O)(O)O[C@H]3[C@H]2O)c(=O)[nH]1,inactive,inactive,,
CC(C#N)C(C)O[C@@H]1O[C@H](CO)[C@@H](O)[C@H](O)[C@H]1O (stereo partly specified),inactive,inactive,,
CC1CCC2(C(=O)OC3OC(COC4OC(CO)C(O)C(O)C4O)C(O)C(O)C3O)CCC3(C)C(=CCC4C5(C)CCC(O)C(C)(C(=O)O)C5CCC43C)C2C1(C)O (stereo unspecified),,,98.4% [at 9.25 µM],98.8% [at 9.25 µM]
COc1cc(Br)c(Nc2nc(-c3c(C)nc4ncccn34)cs2)c(Br)c1,1.16 µM (active),1.16 µM (active),,
COc1c(OC2OC(CO)C(O)C(O)C2O)ccc(O)c1C(=O)OCc1ccccc1O[C@@H]1O[C@H](CO)[C@@H](O)[C@H](O)[C@H]1O (stereo partly specified),inactive,inactive,,
C[C@H]1[C@H](C)CC[C@]2(C(=O)O)CC[C@]3(C)C(=CCC4[C@@]5(C)C[C@@H](O)[C@H](O)C(C)(C)C5CC[C@]43C)[C@H]12 (stereo partly specified),inactive,inactive,,
C/C=C(\C)C(=O)OC[C@H]1O[C@@H](O[C@H]2[C@@H](O[C@H]3O[C@H](COC(=O)/C(C)=C/C)[C@@H](O)[C@H](O)[C@H]3O[C@@H]3O[C@H](CO)[C@@H](O)[C@H](OC(=O)/C(C)=C/C)[C@H]3O)O[C@H](COC(=O)/C(C)=C/C)[C@@H](O)[C@@H]2O)[C@H](O)[C@@H](O)[C@@H]1O,,,81.6% [at 9.25 µM],90.8% [at 9.25 µM]
